# Columns and labels:
# Conditions in all cases: concentration: 1 μM, replicates: in singlicate; n = 1
# CSF1R = system: CSF1R
# CSK = system: CSK
# CSNK1A1L = system: CSNK1A1L
# CSNK1A1 = system: CSNK1A1
# CSNK1D = system: CSNK1D
# CSNK1E = system: CSNK1E
# CSNK1G1 = system: CSNK1G1
# CSNK1G2 = system: CSNK1G2
# CSNK1G3 = system: CSNK1G3
# CSNK2A1 = system: CSNK2A1
# 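Also: KINOMEscan kinase panel screen.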
SMILES,%Inh (CSF1R) [%],%Inh (CSK) [%],%Inh (CSNK1A1L) [%],%Inh (CSNK1A1) [%],%Inh (CSNK1D) [%],%Inh (CSNK1E) [%],%Inh (CSNK1G1) [%],%Inh (CSNK1G2) [%],%Inh (CSNK1G3) [%],%Inh (CSNK2A1) [%]
Nc1nc(N)c2nc(-c3ccccc3)[nH]c2n1 [SKF-12778],2,0,0,52,26,25,18,32,30,14
O=C1NC(=O)C(c2ccccc2)=C1Nc1cccc(O)c1 [SB-390534],10,0,8,19,0,16,0,0,8,0
CCC(=O)c1c(-c2ccccc2)c2cc(Cl)ccc2c(=O)n1Cc1cc(C(=O)NC2CC2)n(C)n1,9,0,0,11,0,0,0,0,0,0
COc1cc(OC)cc(-c2cc3cnc(N)nc3nc2NC(=O)NC(C)(C)C)c1,73,0,0,36,0,0,0,0,32,0
COc1cc(Nc2ccnc3ccc(C(F)(F)F)cc23)cc(OC)c1OC [GW577382],8,3,19,36,21,9,3,0,27,10
CCn1c(-c2nonc2N)nc2ccccc21 [SB-693162/GW549034],0,5,0,6,7,0,0,0,0,21
Cc1ccc(Oc2ccc(Nc3ncnc4cc[nH]c34)cc2C)cn1,5,20,11,8,0,0,12,13,0,32
COc1cccc(-n2cnc3c(N)ncnc32)c1 [SKF-97416],7,8,0,31,12,0,0,0,3,0
Nc1nccc2scc(-c3ccc4c(c3)CCN4C(=O)Cc3ccccc3)c12 [GSK2576924],78,0,0,0,13,6,7,0,26,5
O=C(Nc1ccc2c(c1)OCO2)NC1CCN(c2ccnc(NCc3ccc(F)cc3)n2)CC1 [GSK1379859],0,0,15,0,0,36,0,0,20,0
Cc1cc(Nc2nc(-c3cccc(C)n3)nc3ccccc23)ccn1 [GW872411],0,0,0,0,35,31,3,0,0,0
Cc1ccccc1COc1cc(-n2cnc3cc(Cl)ccc32)sc1C(N)=O [GW813349],0,0,0,24,1,2,0,7,8,5
COC(=O)c1c(-c2ccccc2)c2cc(Br)ccc2c(=O)n1Cc1ccc(S(C)(=O)=O)cc1,16,0,9,30,9,0,7,13,0,0
CCC(=O)c1c(-c2ccccc2)c2cc(Cl)ccc2c(=O)n1Cc1ccc(C(=O)O)cc1,2,0,1,0,0,0,0,0,0,0
Nc1nc(-c2ccccc2F)c(-c2ccnc3ccccc23)s1 [GW560459],0,0,7,72,66,51,13,1,25,0
COc1cc(Nc2nccc(N3CCC(NC(=O)C(C)c4ccc(Cl)cc4)C3)n2)cc(OC)c1OC (stereo not drawn) [GSK1379757],4,0,0,0,0,18,0,0,25,1
CN(C)c1cc(-c2ccc3c(N)n[nH]c3c2)nc(N)n1 [GSK2219329],2,0,0,0,25,27,0,2,16,0
Cc1nnc(-c2ccc(C)c(-c3ccc(C(=O)O)cc3)c2)o1 [GW608005],0,0,0,0,0,8,7,0,9,21
O=C(Nc1n[nH]c2nc(-c3ccccc3)c(Br)cc12)C1CC1 [SB-708998],0,0,0,6,0,0,10,2,15,6
COc1ccc(Nc2nccc(N3CCC(NS(=O)(=O)c4ccc(NC(C)=O)cc4)C3)n2)cc1 (stereo not drawn) [GSK1379729],1,0,13,32,17,25,6,18,28,15
COC(=O)c1c(-c2ccccc2)c2cc(C)ccc2c(=O)n1Cc1ccccc1,17,0,0,0,0,0,0,5,0,0
Cc1cccc(-c2cc(-c3c[nH]nc3-c3ccccn3)ccn2)c1 [GW679395],53,0,2,0,25,10,8,0,6,0
Nc1ncnc2c1ncn2-c1cccc(F)c1 [SKF-97560],20,0,0,16,26,0,0,13,0,28

SMILES,%Inh (CSF1R) [%],%Inh (CSK) [%],%Inh (CSNK1A1L) [%],%Inh (CSNK1A1) [%],%Inh (CSNK1D) [%],%Inh (CSNK1E) [%],%Inh (CSNK1G1) [%],%Inh (CSNK1G2) [%],%Inh (CSNK1G3) [%],%Inh (CSNK2A1) [%]
CCCC(=O)Nc1n[nH]c2ncc(-c3cccc4ccccc34)cc12 [SB-642057],26,0,2,0,37,19,4,0,1,0
CC(C)(C)c1ccc(C(=O)Nc2cn3cc(-c4ccccc4)ccc3n2)cc1,0,0,0,0,0,28,0,8,20,15
Cc1cccc(-c2nc(Nc3ccc4c(cnn4C)c3)c3ccccc3n2)n1 [GW876731],29,2,0,0,50,37,18,10,0,0
Nc1ncnc2c1ncn2-c1cccc2ccccc12 [SKF-97184],3,0,0,0,0,11,0,0,0,0
CCC(=O)c1c(-c2ccccc2)c2cc(Cl)ccc2c(=O)n1Cc1cc(S(C)(=O)=O)n(CC(N)=O)n1,0,4,0,0,0,0,0,0,0,0
CN1C(=O)C(Nc2ccccc2)=C(c2ccccc2)C1=O [SB-300079],16,0,0,0,0,0,0,0,0,0
Cl.c1ccc(Cn2cnc3cc(Nc4ncnc5ccccc45)ccc32)cc1 [GW272142],4,64,11,0,16,42,1,1,27,0
CCC(=O)c1c(-c2ccccc2)c2cc(Cl)ccc2c(=O)n1Cc1cc(S(C)(=O)=O)n(CC(F)F)n1,10,73,0,0,0,1,0,7,0,0
COc1cc2nccc(Nc3cccc(Oc4ccccc4)c3)c2cc1OC.Cl [GW284543],0,11,12,0,0,5,0,0,26,0
COC(=O)c1c(-c2ccccc2)c2cc(Br)ccc2c(=O)n1Cc1ccc(NC(=O)CCC(=O)O)cc1,9,0,18,16,0,0,0,11,0,11
COc1cc2ncn(-c3cc(OCc4ccc(S(C)(=O)=O)cc4)c(C(N)=O)s3)c2cc1OC [GW869979],0,0,0,0,0,13,0,10,3,19
COc1cc2nccc(Nc3ccc(OCc4ccc(NC(C)=O)cc4)cc3)c2cc1OC.Cl [GW440135],73,0,15,0,0,16,0,0,15,5
Cl.NS(=O)(=O)c1cccc(Nc2cc(-c3ccc(F)cc3)n[nH]2)c1 [GW824645],9,0,0,3,0,19,3,0,0,0
CN1C(=O)C(Nc2cc(Cl)c(O)c(Cl)c2)=C(c2ccc(Cl)cc2)C1=O [SB-404321],0,0,0,0,0,0,0,0,6,0
Cc1c(Cn2c(C)nn3c(=O)cc(N4CCO[C@H](C)C4)nc23)cccc1C(F)(F)F [GSK2373690],51,0,2,23,25,20,67,0,21,0
Cc1nnc(-c2ccc3ncn(-c4ccc(S(C)=O)cc4)c3c2)o1 (stereo not drawn),12,0,14,0,9,8,0,18,24,22
CCc1nc(-c2cccc(C)c2)c(-c2ccncc2)s1,0,0,12,58,68,70,0,10,12,4
FC(F)(F)c1ccc(-c2ncn(CCCN3CCOCC3)c2-c2ccncc2)cc1 [SB-217780],25,18,33,21,0,0,0,0,12,20
O=C(Nc1n[nH]c2cc(-c3ccccc3F)ccc12)C1CC1 [SB-733371],0,0,15,0,0,14,0,0,10,3
Nc1ncnc2c1ncn2-c1ccc(Cl)cc1 [AH2635],11,0,12,0,9,46,0,0,17,0
CCc1ccc(-c2ccc3c(c2)-c2nn(C)cc2S(=O)(=O)N3C)cc1,0,2,0,2,0,0,0,7,0,0
COc1ccc(-c2coc3ccc(-c4nnc(SCc5cccc(C#N)c5)o4)cc23)cc1,2,20,7,10,0,5,11,0,8,3
Nc1n[nH]c2nnc(-c3ccccc3)c(-c3ccccc3)c12 [GW554060],0,0,13,0,0,7,0,0,0,11

SMILES,%Inh (CSF1R) [%],%Inh (CSK) [%],%Inh (CSNK1A1L) [%],%Inh (CSNK1A1) [%],%Inh (CSNK1D) [%],%Inh (CSNK1E) [%],%Inh (CSNK1G1) [%],%Inh (CSNK1G2) [%],%Inh (CSNK1G3) [%],%Inh (CSNK2A1) [%]
Cc1ccc(-c2ccc3c(ccc4sc5c(c43)NC[C@@H](C)N=C5N(C)C)n2)cn1,0,0,0,6,0,0,0,0,1,0
O=C(NCc1cccs1)c1cc(C(=O)c2c(Cl)cccc2Cl)c[nH]1 [GW823670],13,0,0,0,0,0,0,0,0,0
CCS(=O)(=O)c1ccc(OC)c(Nc2ncc(-c3ccc(F)cc3)o2)c1.Cl [GW591947],0,0,0,0,18,40,13,0,8,0
O=c1cc(N2CCOCC2)nc2n(Cc3ccc(F)c(Cl)c3)ccn12 [GSK2297099],26,13,6,0,9,52,12,0,34,1
COc1ccc(-n2cnc3c(N)ncnc32)cc1 [SKF-97236],0,4,7,33,42,34,13,11,6,12
O=C(Nc1n[nH]c2nc(-c3ccccc3)c(Cl)cc12)C1CC1 [SB-734909],28,0,0,0,0,11,0,0,0,31
CCn1c(-c2ccoc2)nc2cnccc21 [SB-733887],8,0,0,0,12,3,0,0,4,0
Nc1n[nH]c2ncc(-c3ccccc3)cc12 [SB-517081],47,0,9,0,30,15,68,0,6,0
COc1cc2ncn(-c3cc(OCCCc4ccccc4)c(C(N)=O)s3)c2cc1OC [GSK205189],0,0,5,23,1,2,1,2,21,0
Cc1nn2c(=O)cc(N3CCOCC3)nc2n1Cc1cccc(Cl)c1Cl [GSK2342769],13,0,22,0,4,22,0,0,9,16
OCCCNc1nccc(-c2c(-c3cccc(C(F)(F)F)c3)nn3cc(C(F)(F)F)ccc23)n1 [GW630813],0,0,0,0,36,54,0,0,13,0
COc1cccc(C2=C(N(C)c3ccccc3)C(=O)NC2=O)c1 [SB-334865],4,0,1,0,15,2,1,0,2,0
Fc1cccc(CSc2nnc(-c3ccc4c(c3)CCO4)o2)c1,0,0,11,8,0,0,15,10,0,16
CCCNC(=O)Nc1ccc(Oc2ncnc3ccn(C)c23)cc1,29,0,7,10,9,0,2,11,0,0
CCC(=O)c1c(-c2ccccc2)c2cc(Cl)ccc2c(=O)n1Cc1cc(S(C)(=O)=O)n(CCC(C)(C)O)n1,16,0,0,31,8,0,21,15,0,17
C[C@@H]1CC[C@H](C(=O)NC2CCCCC2)CN1c1cc(-c2ccc3c(N)n[nH]c3c2)nc(N)n1 [GSK2291363],26,0,12,0,17,24,14,3,30,21
COc1ccc(CNC(=O)NC2CCN(c3ccnc(Nc4ccc(F)cc4)n3)C2)cc1 (stereo not drawn) [GSK1379706],16,5,12,25,29,15,21,0,23,4
COc1ccc(-c2cc3c(C)nc(N)nc3n([C@H]3CC[C@H](OCCO)CC3)c2=O)cn1,5,13,0,24,1,4,0,0,0,0
O=C(NCCNc1ccnc(Nc2ccc(F)cc2)n1)Nc1ccc2c(c1)OCO2 [GSK1379882],18,2,0,0,2,42,3,0,22,3
CCS(=O)c1ccc(-c2coc3ccc(-c4nnc(C)o4)cc23)cc1 (stereo not drawn),0,19,0,1,0,0,0,0,0,21
COc1ccc(-c2cc3c(C)nc(N)nc3n([C@H]3CC[C@H](O)CC3)c2=O)cn1,0,0,0,13,0,0,0,0,0,0
COc1cc2ncn(-c3cc(OCc4ccncc4Br)c(C(N)=O)s3)c2cc1OC [GW854278],0,6,10,0,8,0,18,0,0,0
Cc1nc(N(C)[C@H]2CN(C(=O)CC#N)CC[C@H]2C)c2cc[nH]c2n1,13,0,3,0,0,0,5,0,0,0

# — article PMC5540273 (PLoS ONE, 2017)
